The campaign covered roughly 1,000 compounds. About 230 (23%) were called active. Another 1% or so got no clear call; they are omitted. The rule behind the calls is not given here. The list shows a part of the results. Results with a measured potency or affinity are listed apart.

Long-chain-fatty-acid--AMP ligase FadD28 (Mycobacterium tuberculosis (strain ATCC 25618 / H37Rv)), sequence (P9WQ59 whole entry, looked up): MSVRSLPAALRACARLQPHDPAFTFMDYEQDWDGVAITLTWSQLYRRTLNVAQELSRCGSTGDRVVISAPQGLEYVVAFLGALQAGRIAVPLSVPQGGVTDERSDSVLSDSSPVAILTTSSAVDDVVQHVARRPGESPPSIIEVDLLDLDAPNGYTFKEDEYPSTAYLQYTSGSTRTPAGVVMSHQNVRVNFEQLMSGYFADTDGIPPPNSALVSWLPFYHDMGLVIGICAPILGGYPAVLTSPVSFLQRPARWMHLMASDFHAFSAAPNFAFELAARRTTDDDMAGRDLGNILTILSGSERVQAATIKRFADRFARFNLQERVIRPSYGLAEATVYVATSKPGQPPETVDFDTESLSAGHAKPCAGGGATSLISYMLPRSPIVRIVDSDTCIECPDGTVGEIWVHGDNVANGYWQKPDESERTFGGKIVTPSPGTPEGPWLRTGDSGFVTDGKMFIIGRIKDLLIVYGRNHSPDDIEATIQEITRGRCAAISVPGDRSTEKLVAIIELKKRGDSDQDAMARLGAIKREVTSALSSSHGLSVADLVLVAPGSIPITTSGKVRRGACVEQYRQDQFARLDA

The test addresses Long-chain-fatty-acid--AMP ligase FadD28 (Mycobacterium tuberculosis (strain ATCC 25618 / H37Rv)) (UniProt P9WQ59). Description: inhibitors of FadD28 bisubstrate probe binding, dose response, biochemical, fluorescence polarization, cherry-pick (AID 624273). Conditions: series mostly up to 50 µM. A general note: Polarisation of emitted light reports the rotation of a fluorescent probe.
For the molecule `NNC(=O)C1CCCn2c1nc1sc3c(c1c2=O)CCCC3` (centres undefined), the result was inactive.

Consider `Cc1ccc(CSCCNC(=O)/C=C/c2ccccc2Cl)cc1`, for which the outcome was inactive.

In the case of `O=C(CSc1ccc(Cl)cc1)N1CCOCC1`, the outcome was inactive.

As to `COc1ccc(C(=O)NCCSCc2ccc(C)cc2)cc1`, the call was inactive.

With `COc1ccc(CNC(=O)c2ccc(Cl)c(S(=O)(=O)N3CCCCCC3)c2)cc1`, the molecule was called inactive.

In the case of `Cc1ccc(CSCCNC(=O)c2ccc(NS(C)(=O)=O)cc2)cc1`, the molecule was called inactive.

Regarding `Cc1ccc(C(=O)NCCSCc2ccc(Cl)cc2Cl)cc1[N+](=O)[O-]`, the result was inactive.

As for `COc1ccc(CCNC(=O)c2ccc(CNS(=O)(=O)c3cccc(Cl)c3)cc2)cc1OC`, the call was inactive.

In the case of `Brc1ccc(Sc2cnc3ccccc3n2)cc1`, the result was inactive.

Take `C=CCSc1nnc2nc3c(nn12)c1cc(C)ccc1n3CC=C`: the result was inactive.

As for `COc1ccc(C(=O)Nc2ccc(C)cn2)cc1S(=O)(=O)N1CCCc2ccccc21`, the molecule was called inactive.

With `COC(=O)CC1C(=O)NCCN1C(=O)c1ccc(S(=O)(=O)N2CCOCC2)cc1` (centres undefined), the result was inactive.

`COc1ccc(CCNC(=O)c2ccc(CNS(=O)(=O)c3ccc(C(C)(C)C)cc3)cc2)cc1OC`: the outcome was inactive.

With `COc1ccc(C(=O)NCc2ccc(C)cc2)cc1S(=O)(=O)N1CCCc2ccccc21`, the molecule was classed as inactive.

For `CC1(c2ccc(OC(F)F)cc2)NC(=O)N(CC(=O)NC2CCCC2)C1=O` (centres undefined), the call was inactive.

On to `CC(C)CCNc1nc(N2CCCC2)c2c(c1C#N)CCN(C)C2`, for which the result was inactive.

On to `CN(c1ccccc1)S(=O)(=O)c1ccc(NC(=O)CC(=O)c2ccccc2)cc1`, for which the result was inactive.

As for `CCN(CC)S(=O)(=O)c1cc(NC(=O)c2cc([N+](=O)[O-])ccc2N2CCOCC2)ccc1C`, the call was inactive.

In the case of `O=C(CCNC(=O)c1ccc([N+](=O)[O-])cc1)Nc1ccccc1N1CCOCC1`, the outcome was inactive.

As to `O=C(NNC(=O)c1ccc(Cl)c([N+](=O)[O-])c1)c1ccncc1`, the molecule was classed as inactive.

As to `Cc1ccc(NC(=O)c2cc([N+](=O)[O-])ccc2N2CCOCC2)cc1C`, the molecule was classed as inactive.

As for `O=C1C=C(O)CC(c2ccco2)C1` (centres undefined), the molecule was called inactive.

Turning to `CC(=O)C1=C(C)NC(SCC(=O)c2ccc(F)cc2)=C(C#N)C1c1ccco1` (centres undefined), the result was inactive.

For `COc1ccc(NC(=O)Nc2ccc3c(c2)C(=O)N([C@H](C)CO)C[C@H](C)[C@@H](CN(C)S(=O)(=O)c2ccc(OC)cc2)O3)cc1`, the molecule was called inactive.

In the case of `CCN(CC)CCCNC(=O)C1c2ccccc2C(=O)N(C)C1c1ccc(OC)cc1` (centres undefined), the outcome was inactive.

Turning to `COc1ccc(/C(N)=N/OC(=O)c2c(-c3ccccc3Cl)noc2C)cc1OC`, the molecule was called inactive.

As to `O=C1/C(=C\c2cc([N+](=O)[O-])ccc2O)SC(=S)N1Cc1ccc(Cl)cc1`, the result was inactive.

For the molecule `CCOc1cc(/C=C2\SC(=O)N(CC(=O)Nc3ccccc3F)C2=O)cc([N+](=O)[O-])c1O`, the molecule was classed as inactive.

`O=C(CNC(=O)c1nc[nH]c1C(=O)NCC(=O)OCc1ccccc1)OCc1ccccc1`: the call was inactive.

For the molecule `COc1ccc(OC)c2[nH]c(=O)c(CCNS(=O)(=O)c3ccc(Cl)cc3)cc12`, the outcome was inactive.

On to `Cc1cccc(C(=O)NCC(=O)OCc2nc(N)nc(Nc3ccccc3C)n2)c1`, for which the call was inactive.

As to `O=C(O)CCCc1nc(-c2ccccc2)no1`, the outcome was inactive.

For `CCOc1cc(/C=C2\N=C(SC)SC2=O)cc([N+](=O)[O-])c1OC(C)=O`, the outcome was inactive.

For the molecule `CCC(C)OC(=O)C1=C(C)NC(=O)CC1c1ccccc1OC` (centres undefined), the molecule was classed as inactive.

Take `Cc1ccc(/C=C/C(=O)C2C(=O)c3ccccc3C2=O)cc1`: the molecule was classed as inactive.

As for `Cc1noc(C)c1C(=O)NCc1ccccc1Br`, the result was inactive.

`O=C(NNC1CC(=O)N(c2ccc(Br)cc2)C1=O)c1cccnc1` (centres undefined): the molecule was called inactive.

Consider `O=C(O)c1ccc(N=C2SCC(=O)N2Cc2ccccc2)cc1`, for which the molecule was called inactive.

For `O=C1CC(C(=O)Nc2ccc(Br)cc2)S/C(=N\N=C\c2ccco2)N1` (centres undefined), the molecule was classed as inactive.

For `CN(C)S(=O)(=O)c1cc(NC(=O)CSc2ncc(C(F)(F)F)cc2Cl)ccc1Cl`, the outcome was inactive.

In the case of `COc1cccc(NC(=S)/C(=C(\[O-])c2cc(C)n(-c3ccccc3F)c2C)[n+]2ccc(N(C)C)cc2)c1`, the molecule was called inactive.

As for `O=C(c1cc2cc(Cl)ccc2[nH]1)N1CCCCC1`, the molecule was classed as inactive.

Regarding `C/C(=N\N=C(/N)SC1CC(=O)N(c2ccc(Br)cc2)C1=O)c1cccs1` (centres undefined), the molecule was called inactive.

For `CCN(CC)c1ccc(/C=N/NC(=O)Cc2cccs2)c(O)c1`, the call was inactive.

On to `C[C@H](CO)N1C[C@H](C)[C@H](CN(C)S(=O)(=O)c2cccs2)Oc2ccc(NC(=O)Nc3ccc4c(c3)OCO4)cc2CC1=O`, for which the molecule was classed as inactive.

Turning to `Cc1ccc(-n2ncc3c(=O)[nH]c(SCC(=O)N4CC(=O)Nc5ccccc54)nc32)cc1`, the molecule was classed as inactive.

Regarding `O=C(Cc1ccccc1[N+](=O)[O-])OCC(=O)c1c[nH]c2ccccc12`, the call was inactive.

For the molecule `COc1ccc(S(=O)(=O)NCC2CCCN(Cc3cn(C)nc3C)C2)cc1` (centres undefined), the result was inactive.

In the case of `O=C(Cn1cc2c(n1)CCCC2)Nc1cc(-c2cccc(Cl)c2)no1`, the outcome was inactive.

Take `COc1ccc(-c2nc3ccccc3c(=O)n2CCCN2CCOCC2)cc1`: the molecule was classed as inactive.

Take `CCCCOc1[nH]c2nc(-c3ccco3)n(Cc3ccco3)c(=N)c2c1C#N`: the outcome was inactive.

For `COC(=O)c1sc(NC(C)=O)c(C(=O)OC)c1C`, the outcome was inactive.

Take `O=C1NN(c2ccc(Cl)c(Cl)c2)C(=O)/C1=C/c1ccc(-c2ccccc2C(=O)O)o1`: the molecule was classed as inactive.

In the case of `O=[N+]([O-])c1ccc2[nH]c(=S)sc2c1`, the result was inactive.

In the case of `Clc1cccc(/C=N/N2CCN(Cc3ccccc3)CC2)c1`, the outcome was inactive.

As for `O=C(Nc1cnc2sccn2c1=O)c1ccccc1Cl`, the outcome was inactive.

As to `Cc1ccc(-n2nnnc2SCC(=O)Nc2nc(-c3ccc(F)cc3)cs2)cc1C`, the result was inactive.

For the molecule `CC1=NN(c2ccc([N+](=O)[O-])cc2)C(=O)C1`, the outcome was inactive.

On to `COc1ccccc1CO/N=C/NC(=O)c1c(OC)ccnc1Oc1ccc(F)cc1`, for which the result was inactive.

With `COCCNC(=O)C1CC(=O)N(c2ccc(OC)cc2)C1c1ccc(OC)cc1` (centres undefined), the molecule was called inactive.

Regarding `CCCOC(=O)c1ccc(NC(=O)c2cc(OC)c(OC)c(OC)c2Br)cc1`, the molecule was called inactive.

In the case of `COc1ccc(/C=C2/NC(=O)N(CC(=O)Nc3cccc(C)c3)C2=O)cc1O`, the molecule was called inactive.

On to `Cc1cccc(NC(=O)CN2C(=O)N/C(=C/c3ccc(C)s3)C2=O)c1`, for which the call was inactive.

For `CCOc1cc(C2NC(=O)NC(C)=C2C(=O)OCC2CCCCC2)ccc1O` (centres undefined), the molecule was called inactive.

On to `CC(C)NC(=O)N1CCC(n2nccc2NC(=O)CCOc2ccccc2)CC1`, for which the molecule was classed as inactive.

Regarding `O=C1NC(=S)S/C1=C\c1cc2ccccc2nc1N1CCCCC1`, the result was inactive.

Consider `COc1ccc(/C=C2/C(=O)N(Cc3ccco3)C(=O)N(C(C)C)C2=O)cc1`, for which the result was inactive.

`CC1CC(C)CN(CCCNC(=O)Cn2cccc2C(=O)c2ccccc2)C1` (centres undefined): the outcome was inactive.

On to `CC(=O)c1ccc(C(=O)N2CCCC(Nc3ccccc3)C2)s1` (centres undefined), for which the call was inactive.

As to `O=C(c1ccc2nc(Cc3cccc(Cl)c3)oc2c1)N1CCC(O)CC1`, the call was inactive.

In the case of `CCOC(=O)Nc1cc(N)ncn1`, the result was inactive.

As for `COc1ccc(CCNC(=O)C(=O)NCCCN2CCOCC2)cc1`, the call was inactive.

In the case of `CCN(CC)c1ccc(/C=c2\sc3nnc(-c4ccccc4Cl)n3c2=O)cc1`, the molecule was called inactive.

On to `Cc1ccc(S(=O)(=O)N2CCC(NC(=O)c3cccc(F)c3)CC2)cc1`, for which the molecule was called inactive.

Regarding `CCC1(C)Cc2ccccc2-c2nc(NCCO)[nH]c(=O)c21` (centres undefined), the call was inactive.

Regarding `COCC(=O)/C=C1\Sc2ccccc2N1C`, the molecule was classed as inactive.

For the molecule `O=Cc1ccc(C(=O)OCC(=O)NC(=O)Nc2ccccc2F)cc1`, the molecule was called inactive.

Turning to `COc1cccc(-c2nc3ccc(C(=O)NC(C)Cc4cccnc4)cc3o2)c1` (centres undefined), the molecule was classed as inactive.

As for `Cc1ccc2nc(SCC(=O)Nc3ccc(C(N)=O)cc3)[nH]c2c1`, the molecule was classed as inactive.

Regarding `Cc1ccc(OCC(=O)Nc2ccncc2)cc1`, the molecule was called inactive.

As for `O=S(=O)(c1ccc(N2CCC(c3ccc(Cl)cc3)=N2)cc1)N(CCO)CCO`, the molecule was classed as inactive.

With `NC(N)=NS(=O)(=O)c1ccc(NC(=S)NC(=O)/C=C/c2ccc(F)cc2)cc1`, the result was inactive.

For `Cc1noc(NS(=O)(=O)c2ccc(NC(=O)/C=C/c3ccc(Br)cc3)cc2)c1C`, the result was inactive.

On to `CCOc1ccc(N(C(C)C(=O)Nc2cccnc2)S(C)(=O)=O)cc1` (centres undefined), for which the molecule was called inactive.

For the molecule `COc1ccc(C2=NOC(C)(c3nnc(-c4ccccc4)o3)C2)cc1` (centres undefined), the outcome was inactive.

Regarding `Cc1cc(-c2ccc(C)c(S(=O)(=O)Nc3ccc(S(N)(=O)=O)cc3)c2)on1`, the result was inactive.

Consider `O=S(=O)(c1ccc(Nc2ccc(-c3ccc4c(c3)OCCO4)nn2)cc1)N1CCCC1`, for which the molecule was classed as inactive.

Consider `Cc1ccccc1C(=O)OCCN(C)Cc1ccccc1`, for which the molecule was classed as inactive.

With `COC(=O)C1=C(C)N(CCc2c[nH]c3ccccc23)C(=O)C1`, the result was inactive.

In the case of `CC(C)(C)c1ccc(OCCC(=O)Nc2cccc(S(=O)(=O)N3CCCC3)c2)cc1`, the result was inactive.

As to `COC(=O)c1cn(NC(=O)c2ccc([N+](=O)[O-])c(C)c2)c(=O)c2ccccc12`, the outcome was inactive.

As for `N#CC(=C=[N-])C1=C(C#N)C(c2ccccc2F)C([n+]2ccccc2)C(O)(C2CC2)N1` (centres undefined), the molecule was classed as inactive.

Take `COc1ccccc1C/C(N)=N/OC(=O)c1cccs1`: the outcome was inactive.

In the case of `COc1ccc(OC)c(NC(=O)CN2C(=O)C(C)N(c3ccc(C)cc3)C2=O)c1` (centres undefined), the call was inactive.

Regarding `Cc1ccc(S(=O)(=O)Nc2cccc3c2O[C@@H](CN(C)C(=O)Nc2ccc4c(c2)OCO4)[C@H](C)CN([C@@H](C)CO)C3=O)cc1`, the result was inactive.

Consider `CCCc1cc(=O)[nH]c(SCc2ccc(C#N)cc2)n1`, for which the call was inactive.

Take `COc1ccccc1-c1cnc(C(O)c2cc(C)c(OC)c(C)c2)[nH]1` (centres undefined): the result was inactive.

As to `O=C(NNC(=O)C1CC1)Nc1ccc(Cl)cc1`, the call was inactive.

As for `O=C(NCCN1CCN(c2ccccc2F)CC1)c1cccn2c(=O)c3ccccc3nc12`, the molecule was classed as inactive.

Regarding `CCOc1ccc(OCCNC2CCCC2)cc1`, the molecule was classed as inactive.

`CC(C)(C)C1CCc2c(sc(NC(=O)C3CCCO3)c2C(N)=O)C1` (centres undefined): the molecule was called inactive.

`O=C(O)Cn1c(CCS(=O)(=O)c2ccc(Br)cc2)nc2ccccc21`: the molecule was classed as inactive.

For the molecule `COc1ccc(-c2cc(C(F)(F)F)c3c(=O)n(-c4ccccc4)[nH]c3n2)cc1`, the outcome was inactive.

In the case of `O=C(CSc1ccc(Cl)cc1)NC1=NN(c2ccccc2)C(=O)C1`, the outcome was inactive.

These data come from PubChem BioAssay AID624273 (Broad Institute, 2012).
